Experimental data: the supplement of paper PMC12024529

system: HEK293 WT BDD-FVIII-Gluc; assay: secreted FVIII-Gluc luciferase Z-score vs DMSO control; higher = more FVIII-Gluc secretion; settings: 5 µM
Description: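 Natural plant-compound library (480 compounds, ST catalogue IDs) screened on HEK293 cells stably expressing WT BDD-FVIII-Gaussia luciferase fusion at 5 µM. Secreted Gluc activity in the medium is given as a Z-score relative to DMSO controls.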

SMILES | secreted FVIII-Gluc luciferase Z-score
CC(C)[C@@H](C)/C=C/[C@@H](C)[C@H]1CC[C@H]2C3=CC=C4C[C@@H](O)CC[C@]4(C)[C@H]3CC[C@]12C | 0.958
N[C@@H](Cc1c[nH]cn1)C(=O)O | 0.64
O=c1cc(-c2ccc(O)c(O)c2)oc2cc(OC3OC(CO)C(O)C(O)C3O)cc(O)c12 (stereo not given) | -0.168
O=c1cc(-c2ccccc2O)oc2c1ccc1ccccc12 | 0.301
C=C1CCC(O)C/C1=C\C=C1/CCCC2(C)C1CCC2C(C)CCCC(C)C (stereo not given) | -1.24
Cc1cc(O)c2c(c1)C(=O)c1cc(O)cc(O)c1C2=O | -0.0482
N[C@H](Cc1c[nH]c2ccccc12)C(=O)O | 0.298
Nc1nc2c(c(=O)[nH]1)N=C(CNc1ccc(C(=O)NC(CCC(=O)O)C(=O)O)cc1)CN2 (stereo not given) | 0.62
C[C@H]1O[C@@H](O[C@H]2[C@@H](O)C[C@H](O[C@H]3[C@@H](O)C[C@H](O[C@H]4CC[C@@]5(C)[C@H](CC[C@@H]6[C@@H]5CC[C@]5(C)[C@@H](C7=CC(=O)OC7)CC[C@]65O)C4)O[C@@H]3C)O[C@@H]2C)C[C@H](O)[C@@H]1O | -4.57
Nc1ncnc2c1ncn2[C@@H]1O[C@H](CO)[C@@H](O)[C@H]1O | 0.566
O=C1C[C@@H](c2ccccc2)Oc2cc(O)cc(O)c21 | 0.733
Nc1nc2c(ncn2[C@H]2C[C@H](O)[C@@H](COP(=O)(O)O)O2)c(=O)[nH]1 | 0.653
NC(Cc1c[nH]c2ccccc12)C(=O)NCC(=O)O (stereo not given) | -1.06
CC(C)c1ccc2c(c1)CCC1C(C)(CN)CCC[C@]21C (stereo not given in full) | 0.04
CC(=O)OC1CCC2(C)C(=CCC3C2CC[C@]2(C)C(C(C)=O)CCC32)C1 (stereo not given in full) | 0.0308
CC1=CC(=O)CC(C)(C)C1(O)/C=C/C(C)=C\C(=O)O (stereo not given) | 0.388
COc1ccc(-c2oc3cc(OC)c(OC(C)=O)c(OC)c3c(=O)c2OC)cc1OC(C)=O | -0.47
CC(=O)O[C@H]1C(=O)[C@@]2(C)C([C@H](OC(=O)c3ccccc3)[C@]3(O)C[C@H](OC(=O)[C@@H](O)[C@@H](NC(=O)c4ccccc4)c4ccccc4)C(C)=C1C3(C)C)[C@]1(OC(C)=O)CO[C@@H]1C[C@@H]2O (stereo not given in full) | -3.56
CN1C(=O)CC[C@H]1c1cccnc1 | -0.0585
O=c1ccn([C@@H]2O[C@H](CO)[C@@H](O)[C@H]2O)c(=O)[nH]1 | 0.943

SMILES | secreted FVIII-Gluc luciferase Z-score
C[C@]12CCC(=O)C=C1CC[C@@H]1[C@@H]2[C@@H](O)C[C@@]2(C)[C@H]1CC[C@]2(O)C(=O)CO | 4.35
CC1(C)[C@@H]2CC[C@@]1(C)C(=O)C2 | 0.363
O=c1oc2c(O)c(O)cc3c(=O)oc4c(O)c(O)cc1c4c23 | 0.53
Cc1cc(O)cc(O)c1 | 0.642
NCCc1cnc[nH]1 | 0.378
C[C@H]1O[C@@H](O[C@H]2[C@@H](O)C[C@H](O[C@H]3[C@@H](O)C[C@H](O[C@H]4CC[C@@]5(C)[C@H](CC[C@@H]6[C@@H]5C[C@@H](O)[C@]5(C)[C@@H](C7=CC(=O)OC7)CC[C@]65O)C4)O[C@@H]3C)O[C@@H]2C)C[C@H](O)[C@@H]1O | -4.67
CC(C)CC(NC(=O)C(NC(=O)NC(Cc1ccccc1)C(=O)O)C1CCN=C(N)N1)C(=O)NC(C=O)Cc1ccccc1 (stereo not given) | 0.979
COc1ccc2c(=O)c(-c3ccccc3)coc2c1 | 1.15
COc1cc2oc(-c3ccccc3)cc(=O)c2cc1OC | 0.82
COc1cc2c3cc1Oc1c(OC)c(OC)cc4c1[C@@H](Cc1ccc(O)c(c1)Oc1ccc(cc1)C[C@@H]3N(C)CC2)N(C)CC4 | 0.165
O=C1C=CC2=C3c4cc(O)c(O)cc4CC3(O)COC2=C1O (stereo not given) | 0.729
NC(Cc1cnc[nH]1)C(=O)O (stereo not given) | 0.443
O=C1OC(=O)C2C3CCC(O3)C12 (stereo not given) | -0.862
O=C(O)c1cc(O)c2c(c1)[C@@H]([C@H]1c3cc(C(=O)O)cc(O)c3C(=O)c3c(O[C@@H]4O[C@H](CO)[C@@H](O)[C@H](O)[C@H]4O)cccc31)c1cccc(O[C@@H]3O[C@H](CO)[C@@H](O)[C@H](O)[C@H]3O)c1C2=O | 0.274
C=C1C(=O)OC2C[C@@]3(C)CCCC(=C)[C@@H]3CC12 (stereo not given in full) | -0.82
O=C1OC(C(O)CO)C(O)=C1O (stereo not given) | 0.497
OC[C@@H]1OC(O)[C@@H](O)[C@H](O)[C@H]1O[C@H]1O[C@H](CO)[C@@H](O)[C@H](O)[C@H]1O (stereo not given in full) | 0.204
N=C(N)NCCC[C@H](N)C(=O)O | 0.938
Cc1cc(=O)oc2cc(O[C@@H]3O[C@H](C(=O)O)[C@@H](O)[C@H](O)[C@H]3O)ccc12 | 0.123
CC1(C)C=Cc2c(c3ccccc3[nH]c2=O)O1 | 0.817
